Holding throughout (experiment): DAPPL (digital affinity profiling via proximity ligation, sequencing); 10 mM Tris-HCl pH 7.5, 50 mM NaCl, 1 mM DTT, 4% glycerol, room temperature, 30 min; GST-TFs on glutathione beads, 16-mer random dsDNA library, 0.1% formaldehyde crosslink after washing; high values mean tight binding
One assay deals with T1, FLI1 (Homo sapiens, UniProt Q01543 1-452).
T1 sequence: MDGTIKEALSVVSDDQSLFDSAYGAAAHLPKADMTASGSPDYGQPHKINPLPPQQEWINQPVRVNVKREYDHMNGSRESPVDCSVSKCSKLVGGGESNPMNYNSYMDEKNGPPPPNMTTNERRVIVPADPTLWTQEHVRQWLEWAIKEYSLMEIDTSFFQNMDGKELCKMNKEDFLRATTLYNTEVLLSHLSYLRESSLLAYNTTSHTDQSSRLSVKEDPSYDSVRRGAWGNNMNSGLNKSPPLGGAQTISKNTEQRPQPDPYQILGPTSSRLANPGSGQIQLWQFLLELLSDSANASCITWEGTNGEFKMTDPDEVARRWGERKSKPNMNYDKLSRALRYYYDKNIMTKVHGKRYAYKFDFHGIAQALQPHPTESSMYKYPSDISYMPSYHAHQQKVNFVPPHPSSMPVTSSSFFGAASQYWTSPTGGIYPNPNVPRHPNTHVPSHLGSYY
To be noted: protein: recombinant; tags: N-terminal GST; dsDNA, one strand shown. The method in brief: (§1)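 Each value of binding signal is a hexamer's read frequency for a factor divided by the same hexamer's frequency in the tag-only sample. Barcoded, bead-captured GST fusions of human transcription factors made in yeast were pooled with that sample and incubated with 200 nmole of a random double-stranded 16-mer DNA library in Tris/NaCl/DTT/glycerol buffer at room temperature for 30 min. Washing, 0.1% formaldehyde crosslinking, proximity ligation, PCR and Illumina NextSeq500 sequencing followed.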

For a further assay, the target named is T2, GABPA (Homo sapiens, UniProt Q06546 1-454).
T2 sequence: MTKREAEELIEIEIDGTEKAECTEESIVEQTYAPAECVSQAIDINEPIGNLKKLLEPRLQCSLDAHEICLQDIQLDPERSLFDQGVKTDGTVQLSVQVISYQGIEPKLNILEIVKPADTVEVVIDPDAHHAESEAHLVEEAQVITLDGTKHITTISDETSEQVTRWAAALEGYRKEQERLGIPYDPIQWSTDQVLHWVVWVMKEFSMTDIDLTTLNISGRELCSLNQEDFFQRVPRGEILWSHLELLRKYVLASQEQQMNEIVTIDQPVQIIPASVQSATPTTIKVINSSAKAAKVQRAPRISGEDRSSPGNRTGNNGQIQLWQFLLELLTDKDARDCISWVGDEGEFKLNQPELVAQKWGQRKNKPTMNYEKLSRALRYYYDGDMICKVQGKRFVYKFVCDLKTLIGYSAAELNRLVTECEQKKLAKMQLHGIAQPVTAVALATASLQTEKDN
To be noted: protein: recombinant; tags: N-terminal GST; dsDNA, one strand shown. In outline:
as §1

The target of a further assay is T3, EHF (Homo sapiens, UniProt Q9NZC4 1-300).
T3 sequence: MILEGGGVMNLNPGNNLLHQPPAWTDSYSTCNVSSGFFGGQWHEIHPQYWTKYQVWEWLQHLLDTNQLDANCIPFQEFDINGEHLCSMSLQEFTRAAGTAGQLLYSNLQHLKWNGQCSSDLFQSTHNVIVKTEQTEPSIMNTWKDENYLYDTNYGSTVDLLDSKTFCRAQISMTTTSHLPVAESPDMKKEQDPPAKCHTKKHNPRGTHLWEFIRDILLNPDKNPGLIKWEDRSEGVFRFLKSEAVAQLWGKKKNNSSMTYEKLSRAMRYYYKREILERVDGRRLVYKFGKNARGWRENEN
Particulars: protein: recombinant; tags: N-terminal GST; dsDNA, one strand shown. In outline: as §1

Another assay has as its target T4, ERF (Homo sapiens, UniProt P50548 1-548).
T4 sequence: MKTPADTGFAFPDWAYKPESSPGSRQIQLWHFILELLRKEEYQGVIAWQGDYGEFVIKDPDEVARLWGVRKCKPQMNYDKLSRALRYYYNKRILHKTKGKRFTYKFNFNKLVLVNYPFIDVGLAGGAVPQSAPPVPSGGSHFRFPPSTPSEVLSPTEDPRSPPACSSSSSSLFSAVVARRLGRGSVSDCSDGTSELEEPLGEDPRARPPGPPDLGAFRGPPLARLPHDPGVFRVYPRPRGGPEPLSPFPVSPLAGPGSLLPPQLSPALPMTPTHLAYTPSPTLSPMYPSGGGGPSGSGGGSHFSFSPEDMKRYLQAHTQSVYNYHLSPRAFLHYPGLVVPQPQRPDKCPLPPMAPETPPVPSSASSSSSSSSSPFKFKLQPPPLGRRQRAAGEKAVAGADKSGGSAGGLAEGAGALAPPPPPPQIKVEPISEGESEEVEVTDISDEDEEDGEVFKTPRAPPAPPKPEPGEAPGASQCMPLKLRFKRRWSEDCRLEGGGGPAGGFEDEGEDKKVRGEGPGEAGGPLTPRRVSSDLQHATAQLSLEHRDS
Particulars: protein: recombinant; tags: N-terminal GST; dsDNA, one strand shown. In outline: as §1

The next assay addresses T5, ELF5 (Homo sapiens, UniProt Q9UKW6-2 1-255).
T5 sequence: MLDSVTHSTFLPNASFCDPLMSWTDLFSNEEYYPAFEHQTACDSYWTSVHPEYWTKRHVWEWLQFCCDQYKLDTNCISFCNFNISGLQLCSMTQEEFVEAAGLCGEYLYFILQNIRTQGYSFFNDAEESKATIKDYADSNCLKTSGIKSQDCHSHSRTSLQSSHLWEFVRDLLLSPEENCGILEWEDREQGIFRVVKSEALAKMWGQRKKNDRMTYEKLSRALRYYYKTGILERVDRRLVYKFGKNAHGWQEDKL
Particulars: protein: recombinant; tags: N-terminal GST; dsDNA, one strand shown. In outline: as §1

The target in another assay is HSF1 (Homo sapiens, UniProt Q00613 1-529). To be noted: protein: recombinant; tags: N-terminal GST; chain copies: 3; dsDNA, one strand shown. The method in brief: as §1
A further assay addresses T6, SPIC (Homo sapiens, UniProt Q8N5J4 1-248).
T6 sequence: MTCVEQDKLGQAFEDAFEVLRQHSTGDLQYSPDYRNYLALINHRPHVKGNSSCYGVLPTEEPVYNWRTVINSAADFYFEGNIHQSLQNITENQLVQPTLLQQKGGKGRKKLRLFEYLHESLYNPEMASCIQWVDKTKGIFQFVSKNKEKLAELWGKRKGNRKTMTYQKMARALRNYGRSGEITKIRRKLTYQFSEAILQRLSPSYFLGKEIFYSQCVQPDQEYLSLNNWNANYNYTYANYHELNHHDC
Particulars: protein: recombinant; tags: N-terminal GST; dsDNA, one strand shown. In outline:
as §1

Sequence of HSF1 (Q00613 whole entry): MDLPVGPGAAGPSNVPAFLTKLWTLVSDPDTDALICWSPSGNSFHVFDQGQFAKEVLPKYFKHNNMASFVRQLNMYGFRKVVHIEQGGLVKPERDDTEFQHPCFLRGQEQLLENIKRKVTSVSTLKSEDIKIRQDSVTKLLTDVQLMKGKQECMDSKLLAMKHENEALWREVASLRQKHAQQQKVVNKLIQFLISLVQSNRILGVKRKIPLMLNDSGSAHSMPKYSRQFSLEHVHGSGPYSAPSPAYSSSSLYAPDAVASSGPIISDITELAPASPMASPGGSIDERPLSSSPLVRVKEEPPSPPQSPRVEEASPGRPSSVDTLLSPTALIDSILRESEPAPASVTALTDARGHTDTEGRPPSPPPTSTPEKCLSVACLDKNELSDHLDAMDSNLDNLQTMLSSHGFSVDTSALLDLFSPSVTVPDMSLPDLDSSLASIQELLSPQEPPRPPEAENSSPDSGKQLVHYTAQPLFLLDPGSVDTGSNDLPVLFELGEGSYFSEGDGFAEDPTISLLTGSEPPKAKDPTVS

Consider CATTGG, for which the binding signal with FLI1 was 1.05 fold enrichment (6-mer frequency, TF over GST control); with GABPA, 1 fold enrichment (6-mer frequency, TF over GST control); in the assay with EHF, 1 fold enrichment (6-mer frequency, TF over GST control); with ERF, 1.05 fold enrichment (6-mer frequency, TF over GST control).
Consider GACGTT, for which the binding signal with FLI1 is 1.05 fold enrichment (6-mer frequency, TF over GST control); with ELF5 it was 1.01 fold enrichment (6-mer frequency, TF over GST control).
As to GTCTAG, the binding signal in the assay with HSF1 is 1.48 fold enrichment (6-mer frequency, TF over GST control).
For TGTAGA, the binding signal is 1.12 fold enrichment (6-mer frequency, TF over GST control) with HSF1 and 1.1 fold enrichment (6-mer frequency, TF over GST control) with SPIC.
With GAGAAA, the binding signal with HSF1 was 1.49 fold enrichment (6-mer frequency, TF over GST control).

The record behind these values is publication PMC7862700, “An all-to-all approach to the identification of sequence-specific readers for epigenetic DNA modifications on cytosine”.
